Screening results as filed in PubChem.
BAZ2B block: inhibitors of human BAZ2B bromodomain; Q9UIF8; AlphaScreen BAZ2B-H3K14Ac peptide displacement; Potency, µM (top dose mostly 114 µM), for inactives: at the top dose activity change, negative = inhibition, most hits filed as inhibitors; 4.4% of 360,000 active; further: on the % scale 0 is the no-effect control and ±100 the full control effect; nearly all actives have a fitted effect of over 60% in size
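Protein-peptide AlphaScreen: BAZ2B 50 nM, b-H3K14Ac 50 nM, 1x PBS pH 7.4 + 0.01% Tween-20. Preincubation 30 min RT; cpd 30 min RT (top 110 uM); beads 20 min RT, light-protected.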
HP1b binding inh: HP1-beta chromodomain-methylated histone interaction inhibition; P83916; AlphaScreen HP1-beta / biotin-H3K9me3 peptide binding; Potency, µM (series often up to 114 µM), for the others: top-dose activity change, negative = inhibition, usual class: inhibitors; 0.56% of 390,000 active; AID 540317; further: nearly all actives have a fitted effect of over 70% in size
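HP1-beta protein (50 nM final) preincubated 30 min at room temperature with biotinylated H3(1-18)K9me3 peptide (50 nM) in PBS pH 7.4, 0.01% Tween-20, then compound added for 30 min. AlphaScreen streptavidin donor/nickel chelate acceptor beads (10 ug/mL final), 30 min dark, luminescence read.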
G9a block: inhibitors of human histone lysine methyltransferase G9a; Potency, µM (titrated, usually from 102 µM), for inactives: at the highest dose activity, negative = inhibition, most hits filed as inhibitors; 8.8% of 350,000 active; AID 504332; G9a H3K9 monomethylation, AlphaScreen, 2 h; further: on the % scale 0 is the no-effect control and ±100 the full control effect; nearly all actives have a fitted effect of over 75% in size
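Using a bead-based AlphaScreen, monomethylated H3K9 product from 2 h room-temperature reactions (G9a 20 nM, peptide 500 nM, SAM 20 uM) was detected with 0.5 ug/mL rabbit anti-H3K9me1 antibody.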
Sfp inh: Sfp phosphopantetheinyl transferase inhibition | Biochemical Sfp PPTase activity, qHTS | Q9F4F7 | Potency, µM, without a hit: largest response in the series, negative = inhibition, most hits filed as inhibitors | AID 1490 | 3.5% of 310,000 active;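 further: the enzyme is Sfp with the accession as filed and its product quenches rhodamine fluorescence; 0% = enzyme reaction without inhibitor and -100% = no enzyme wells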
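After 15 min at room temperature with compound, 15 nM Sfp received 5 uM rhodamine-CoA plus 12.5 uM BHQ-2-ybbR (50 mM Hepes pH 7.6, 10 mM MgCl2). Rate came from the fluorescence difference over 30 min, ex 525/em 598 nm.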
ALOX12 inh: ALOX12 (human) lipoxygenase inhibition; purified 12hLO, xylenol orange hydroperoxide absorbance; Potency, µM (highest dose often 108 µM), inactives show at the top dose activity change, negative = inhibition, hits mostly inhibitors; 1.1% of 580,000 active; further: on the % scale 0 is the no-effect control and ±100 the full control effect
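Hydroperoxide product was detected by ferrous iron/xylenol orange as the 573 to 405 nm absorbance ratio. Arachidonic acid at 40 uM (final) was turned over for 30 min at room temperature by 150 nM human 12hLO, pH 7.0 Hepes buffer, after 15 min compound preincubation.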
JMJD2A Tudor inh: JMJD2A Tudor domain (human) inhibition; AlphaScreen JMJD2A-Tudor / H3K4me3 peptide binding; Potency, µM (titrated, usually from 114 µM), for inactives: at the top dose activity change, negative = inhibition, usual class: inhibitors; 4.4% of 390,000 active; AID 504339; further: on the % scale 0 is the no-effect control and ±100 the full control effect; nearly all actives have a fitted effect of over 50% in size
Target sequence (O75164 whole entry, looked up, the tested form may be a part): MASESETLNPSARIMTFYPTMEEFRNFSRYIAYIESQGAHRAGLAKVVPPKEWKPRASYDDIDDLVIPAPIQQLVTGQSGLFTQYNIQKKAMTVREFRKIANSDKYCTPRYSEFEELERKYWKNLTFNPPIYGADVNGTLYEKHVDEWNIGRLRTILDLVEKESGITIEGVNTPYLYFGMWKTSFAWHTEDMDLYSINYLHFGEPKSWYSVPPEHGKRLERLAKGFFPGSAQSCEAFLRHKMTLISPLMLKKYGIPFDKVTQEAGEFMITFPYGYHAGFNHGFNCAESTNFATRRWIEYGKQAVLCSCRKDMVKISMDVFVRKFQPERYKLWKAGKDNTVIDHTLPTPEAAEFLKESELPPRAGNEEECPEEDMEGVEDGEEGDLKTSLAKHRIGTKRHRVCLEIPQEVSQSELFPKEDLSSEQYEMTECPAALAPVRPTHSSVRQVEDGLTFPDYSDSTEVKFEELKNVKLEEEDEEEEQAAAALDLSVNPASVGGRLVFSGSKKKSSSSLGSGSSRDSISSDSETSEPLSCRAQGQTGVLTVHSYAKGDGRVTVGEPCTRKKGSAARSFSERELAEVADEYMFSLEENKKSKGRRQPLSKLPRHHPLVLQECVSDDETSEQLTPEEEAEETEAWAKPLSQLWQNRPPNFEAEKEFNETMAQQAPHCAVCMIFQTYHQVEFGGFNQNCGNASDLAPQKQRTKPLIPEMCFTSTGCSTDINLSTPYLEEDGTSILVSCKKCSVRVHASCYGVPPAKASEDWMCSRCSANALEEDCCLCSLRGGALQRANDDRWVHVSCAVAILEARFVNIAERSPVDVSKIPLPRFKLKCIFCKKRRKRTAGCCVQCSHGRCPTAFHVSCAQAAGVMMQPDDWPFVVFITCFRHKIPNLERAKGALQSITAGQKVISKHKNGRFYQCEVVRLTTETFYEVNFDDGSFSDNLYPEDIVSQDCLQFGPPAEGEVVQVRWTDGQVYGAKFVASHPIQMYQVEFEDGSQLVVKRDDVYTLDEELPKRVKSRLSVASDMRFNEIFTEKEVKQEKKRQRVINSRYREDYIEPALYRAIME
* = called active by the depositor; ? = inconclusive; / = not tested or not shown; ! = not confirmed by another sample; [ ] = another dose, or the depositor's remark. Sampled rows, rich in hits. Any-hit rate of the full collection: about 8.7%. The call rests on the fitted dose curve; in most records, active means well fitted curve in the direction sought with a large enough effect; inconclusive means small, poorly fitted or top-dose-only effect, or another doubt; inactive means no such curve, though single readings can be large; an effect the other way counts as inactive or inconclusive. Potency means the concentration at half of the fitted maximal effect.

SMILES	BAZ2B block	HP1b binding inh	G9a block	Sfp inh	ALOX12 inh	JMJD2A Tudor inh
COc1ccc(N2CCN(C(=O)Cn3ccn4nc(-c5ccccc5)c(CO)c4c3=O)CC2)cc1	/	/	/	/	-7%	/
COC(=O)c1sccc1-c1ccc(C(N)=O)o1	?	/	50µM*	11%	/	/
S=c1[nH]nc(-c2ccc3ccccc3n2)n1-c1ccccc1	-1%	27%	1.6µM*	-5%	?	?
COc1ccc(NC(=O)CCCN2C(=O)CN(C)C2=O)c(OC)c1	50µM*	-12%	-6%[12.7 µM]	/	9%	50µM*
COc1ccc([C@@H](NC(=O)c2ccc3cccc(F)c3n2)C2CC(O)C2)cn1 (stereo partly drawn)	/	/	/	/	3%	/
CSc1nnc(-c2cc(Br)ccc2NC(C)=O)c(=O)[nH]1	/	/	/	/	0%	/
COc1ccc(/C(C)=N/NC(=O)c2ccccc2OCc2ccccc2)c(OC)c1	-38%	-21%	5%	-15%	11%	18µM*
Cc1ccc(NCC(O)Cn2c3ccccc3n3c(=O)cc(C)c(C#N)c23)cc1Cl (stereo not drawn)	/	/	/	/	6%	/
CC1(C)CC(=O)/C(=C(\O)Cc2ccccc2)C(=NCCCCCC(=O)O)C1	10%	13%	0%[59 µM]	2%	-1%	-2%
N#Cc1nc(COc2ccc(Cl)cc2)oc1NCc1ccc2c(c1)OCO2	?	?	28µM*	16%	?	-14%
CCCn1c(SCC(=O)NCc2ccco2)nnc1-c1ccncc1	-15%	15%	1%	12%	-2%	-12%
CCCOc1ccc(C(=O)CCC(=O)Nc2ccc(N3CCN(C)CC3)cc2)cc1	50µM*	-21%	?	/	0%	56µM*
CN(CC(=O)NC1(C#N)CCCCCC1)Cc1ccc(C(F)(F)F)cc1	/	/	/	/	10%	/
O=C(CNc1ccc2ccccc2c1)N/N=C/C=C/c1cccc([N+](=O)[O-])c1	89µM*	16%	3.2µM*	-12%	-30%	?
Cc1cc(C)n2nc(N(Cc3ccccc3)S(=O)(=O)c3ccccc3)nc2n1	/	/	/	/	13%	/
O=S(=O)(c1ccccc1)c1nc(Nc2ccccc2N2CCOCC2)sc1Cl	-37%	?	25µM*	-5%	?	32µM*
COc1cc(CNc2ccc(N3CCOCC3)cc2)cc(Br)c1OC	40µM*	?	18µM*	?	?	40µM*
COC(=O)c1c(-c2cccs2)csc1NC(=O)c1ccc(C)cc1	?	-23%	?	/	7%	-28%
CCOC(=O)c1ccc(C(=O)NNC(=O)C2C3C=CC(C3)C2C(=O)O)cc1 (stereo not drawn)	-5%	39%	-5%[0.501 µM]	50µM*	-2%	-13%
S=C(NCc1ccccc1)C(=S)NCc1ccccc1	/	?	/	/	-7%	35µM*
CCC(NC(=O)C1CC1)c1ccc(C)cc1 (stereo not drawn)	/	/	/	/	5µM*	/
COCC(C)N=C1NN=C(c2ccc(NC(C)=O)cc2)CS1 (stereo not drawn)	?	20%	11µM*	40µM*	5%	-17%
Cc1cccc(CSc2nnc(CCNC(=O)OC(C)(C)C)o2)c1	0%	21%	5%	7%	7.9µM*	1%
Cc1ccc(C(=O)Nc2cccc(C(=O)N3CCOCC3)c2)cc1	-5%	26%	4%	9%	-26%	9%
COc1ccc(S(=O)(=O)Oc2ccc3c(c2)O/C(=C\c2cc(OC)ccc2OC)C3=O)cc1	/	/	/	/	0%	/
SMILES	BAZ2B block	HP1b binding inh	G9a block	Sfp inh	ALOX12 inh	JMJD2A Tudor inh
Cc1ccc2[nH]c3c(c2c1)CN(C(=O)CN1CCN(c2cccc(C)c2C)CC1)CC3	35µM*	-18%	?	2%	40µM*	56µM*
CCOC(=O)c1ccc(NC(=O)COc2ccc(-c3nnc4n3CCCC4)cc2)cc1	/	/	/	/	25%	/
CCc1ccc(N2C=C(C(=O)OC)C(c3ccccc3F)C(C#N)=C2N)cc1 (stereo not drawn)	/	/	/	/	45µM*	/
CCn1cc(C(=O)Nn2cnnc2)c(=O)c2ccc(C)nc21	-32%	23%	50µM*	-6%	21%	?
CCn1ccnc1CN(C)Cc1cn(-c2ccccc2C)nc1-c1ccc(OC)c(F)c1	/	/	/	/	86%	/
CC(NC(=O)c1cc(-c2ccco2)nc2ccccc12)c1ccccc1 (stereo not drawn)	/	/	/	/	45µM*	/
O=C(NCc1ccccn1)C1CCCN(S(=O)(=O)c2ccccc2)C1 (stereo not drawn)	7%	48%	35µM*	13%	-11%	-9%
Cc1cc(NC(=O)c2ccc(C#N)cc2)n(-c2ccccn2)n1	-8%	26%	45µM*	-2%	0%	-17%
CC1CCN(CC(O)COc2ccc(OCC(O)CN3CCC(C)CC3)cc2)CC1 (stereo not drawn)	10%[57.1 µM]	20%	/	9%	0%	-3%
CO[C@H]1C[C@@H](O)C12CCN(C(=O)c1ccc(OC(F)F)cc1)CC2	/	/	/	/	51%	/
CCc1ccc(-c2c(C)sc(NC(C)=O)c2C(N)=O)cc1	-8%	-34%	11µM*	50µM*	-25%	?
O=C(NC(=S)Nc1nc(-c2ccc([N+](=O)[O-])cc2)cs1)c1ccco1	-24%	-15%	25µM*	-17%	?	-25%
c1cncc(-c2nc(NCc3cccs3)c3ccccc3n2)c1	-7%	30%	1%[0.501 µM]	79µM*!	-5%	-20%
CCCCCCCCCn1c2c(c(=N)c3c1CCC3)CCCC2	2%	-4%	-39%	45µM*	/	-22%
O=C(CCc1ncc(-c2ccc(Cl)cc2)o1)NC1CCCC1	/	/	/	/	3%	/
Cc1ccc(NC(=O)COC(=O)/C=C/c2cccs2)cc1	-4%	38%	4%[59 µM]	2%	-21%	15%[57.1 µM]
COc1nccc(N2CCC(CC(=O)NCCCN3CCCC3=O)CC2)n1	/	/	/	/	-2%	/
FC(F)(F)c1cccc(NC(=S)NNC(=S)NCc2ccccc2)c1	-10%	-18%	?	45µM*	?	?
CCOc1cc(-c2nnc(NC(=O)C3=COCCO3)o2)cc(OCC)c1OCC	-4%	46%	-13%[2.33 µM]	/	-3%	-10%
Cc1cc(C(=O)COc2cccc3cccnc23)c(C)n1C	11µM*	-15%	2.8µM*	2%	0%	-12%[57.1 µM]
CC(C)Oc1cccc(-c2n[nH]c3c2CC(=O)N(CCOc2ccccc2)C3)c1	/	/	/	/	11%[176 µM]	/
